15 molecules from PubChem BioAssay (NCATS) can be followed below.

The nature of assay [1]: Quantitative High-Throughput drug screen in 47 multiple myeloma cell lines against the NCATS MIPE library collection: OPM1_PLB cell viability assay (AID 1918989). Also: nearly all actives have a fitted effect of over 40% in size. Summed up:
(§1)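 Readout: median RLU from CellTiter-Glo after 5 min at room temperature. Preceding step was 48 h drug treatment of 500 cells/well at 37 °C, 5% CO2, with DMSO-only and media-only control wells.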

Assay [2] can be described thus: Quantitative High-Throughput drug screen in 47 multiple myeloma cell lines against the NCATS MIPE library collection: SKMM1_PLB cell viability assay (AID 1919863). Also: nearly all actives have a fitted effect of over 35% in size. Particulars: SKMM1 myeloma viability, CellTiter-Glo ATP, 48 h; viability: stronger effect = lower value. The method in brief: as §1
Assay [3] can be described thus: Quantitative High-Throughput drug screen in 47 multiple myeloma cell lines against the NCATS MIPE library collection: U266_ATCC cell viability assay (AID 1919864). Also: nearly all actives have a fitted effect of over 35% in size. The method in brief:
as §1

Assay [4] can be described thus: Quantitative High-Throughput drug screen in 47 multiple myeloma cell lines against the NCATS MIPE library collection: XG1_PLB cell viability assay (AID 1919866). Also: nearly all actives have a fitted effect of over 35% in size. The method in brief: as §1
Assay [5] is described as follows: Quantitative High-Throughput drug screen in 47 multiple myeloma cell lines against the NCATS MIPE library collection: VP6_DJ cell viability assay (AID 1919867). Also: nearly all actives have a fitted effect of over 40% in size. Summed up: as §1
The nature of assay [6]: Quantitative High-Throughput drug screen in 47 multiple myeloma cell lines against the NCATS MIPE library collection: UTMC2_PLB cell viability assay (AID 1919868). Also: nearly all actives have a fitted effect of over 55% in size. As to conditions: CellTiter-Glo ATP luminescence, 48 h; viability (% of DMSO control): at 45.8 µM (top of the series). The method in brief: as §1
In general terms: Cellular ATP, detected with luciferase, serves as a proxy for viable cell number.

The nature of assay [7]: Quantitative High-Throughput drug screen in 47 multiple myeloma cell lines against the NCATS MIPE library collection: PE2_PLB cell viability assay (AID 1919869). Also: nearly all actives have a fitted effect of over 35% in size. Summed up: as §1
Assay [8] is described as follows: Quantitative High-Throughput drug screen in 47 multiple myeloma cell lines against the NCATS MIPE library collection: PCM6_Riken cell viability assay (AID 1919870). Also: nearly all actives have a fitted effect of over 30% in size. Summed up:
as §1

Assay [9] is described as follows: Quantitative High-Throughput drug screen in 47 multiple myeloma cell lines against the NCATS MIPE library collection: RPMI8226_ATCC cell viability assay (AID 1919871). Also: nearly all actives have a fitted effect of over 30% in size. Summed up: as §1
Assay [10] is described as follows: Quantitative High-Throughput drug screen in 47 multiple myeloma cell lines against the NCATS MIPE library collection: OPM2_DSMZ cell viability assay (AID 1919872). Also: nearly all actives have a fitted effect of over 30% in size. Summed up: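 Myeloma cell lines, 500 cells per well, exposed to MIPE 4.0 library compounds for 48 h at 37C, 5% CO2. Viability from ATP by CellTiter-Glo luminescence; normalised to DMSO (100%) and media-only (0%) wells.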

A short description of assay [11]: Quantitative High-Throughput drug screen in 47 multiple myeloma cell lines against the NCATS MIPE library collection: KMS28BM_JCRB cell viability assay (AID 1919874). Also: nearly all actives have a fitted effect of over 35% in size. The method in brief:
as §1

Assay [12] is described as follows: Quantitative High-Throughput drug screen in 47 multiple myeloma cell lines against the NCATS MIPE library collection: XG6_PLB cell viability assay (AID 1919865). Also: nearly all actives have a fitted effect of over 40% in size. The method in brief:
as §1

Assay [13] is described as follows: Quantitative High-Throughput drug screen in 47 multiple myeloma cell lines against the NCATS MIPE library collection: KMS11_JCRBsus cell viability assay (AID 1919873). Also: nearly all actives have a fitted effect of over 50% in size. The method in brief: as §1

Several values for one entry are separate records, joined by “and”; a condition that tells them apart may be missing. Identical values can stand only once. Inconclusive results are not listed. A number with no mark means an inactive call. Activity calls are given as the source filed them. Calls follow the shape of the dose curve; as a rule, active = well fitted cell-killing curve with a large enough effect; inconclusive = small, poorly fitted or top-dose-only effect, or effect the other way; inactive = no such curve, though single readings can be large or run the other way.
Potency is read from the fitted curve at half-maximal effect.

Take `COc1cccc2cc(-c3nc(C4CCC(C(=O)O)CC4)n4ncnc(N)c34)[nH]c12` (stereo not given): the Potency is 2.35 µM (active) in [1]; 1.87 µM (active) in assay [2]; 0.296 µM (active) in [3]; 0.148 µM (active) in assay [4]; 833 nM (active) in assay [5]; 235 nM (active) in [6]. Further, the Potency in [7] is 0.372 µM (active); in assay [8], 1.87 µM (active); in assay [9], 590 nM (active); in [10], 2.96 µM (active); in assay [11] it was 1.48 µM (active).
In the case of `CC(C)(Sc1ccc(CCN(CCCCC2CCCCC2)C(=O)NC2CCCCC2)cc1)C(=O)O`, the Potency result in assay [1], in assay [12], in [4], in [5], in assay [13] and in [11] was “inactive” throughout. Besides, the figures for the Potency in assay [2], in assay [3] and in assay [9] were 14.8 µM (active), 16.6 µM (active) and 4180 nM (active), respectively.
With `N[C@@H]1CONC1=O`, the Potency entry in [1], in [3], in [12], in assay [4], in assay [6] and in [7] was “inactive” throughout. Moreover, the Potency entry in assay [9], in [10], in assay [13] and in [11] was “inactive” in each case. For the same molecule, the viability (as a rule, a read-out of living cells in per cent, often relative to untreated cells) in assay [2] was 132%. Moreover, in assay [5], the Potency was 20900 nM (active).
For the molecule `CCc1cncnc1N1CCN(Cc2nc3ccc(C(F)(F)F)cc3[nH]2)CC1`, the Potency in assay [1] is 18.7 µM (active); in assay [2] it was 18.7 µM (active); in assay [3] it was 6.62 µM (active); in [4] it was 10.5 µM (active); in assay [6] it was 18700 nM (active); in assay [10] it was 9.35 µM (active). Besides, the figures for the Potency in [13] and in assay [11] were 11.8 µM (active) and 23.5 µM (active), respectively.
Regarding `CC(C=CC1=C(C)CCCC1(C)C)=CC=CC(C)=CC(=O)O`, the Potency in [1] is 8.33 µM (active); in assay [2], 14.8 µM (active); in assay [3], 2.09 µM (active); in [12] it was 935 nM (active) and 5.26 µM (active); in assay [4], 1.87 µM (active) and 16.6 µM (active); in assay [7], 16.6 µM (active). For the same molecule, in [8], the Potency is 14.8 µM (active) and 18.7 µM (active). The Potency result in assay [11] was “inactive”.
For `Cc1c(CN2CCN(C(=O)C(C)C)CC2)sc2c(N3CCOCC3)nc(-c3cnc(N)nc3)nc12`, the Potency is 0.118 µM (active) in assay [1]; 0.148 µM (active) in assay [2]; 0.372 µM (active) in assay [3]; 132 nM (active) in assay [12]; 0.0662 µM (active) in [4]; 105 nM (active) in [5]. Further, the Potency in [6] was 52.6 nM (active); in assay [7], 0.0662 µM (active); in assay [8] it was 0.235 µM (active); in assay [9], 29.6 nM (active); in assay [10] it was 0.118 µM (active); in [11], 0.0372 µM (active).
As for `Cc1cn[nH]c1`, the Potency in [1] is 1.66 µM (active); in assay [2], 0.0662 µM (active); in assay [3], 0.662 µM (active); in assay [12], 296 nM (active); in assay [4], 1.05 µM (active); in assay [5], 93.5 nM (active). Besides, the Potency in assay [7] is 4.69 µM (active); in assay [8], 0.0833 µM (active); in assay [9], 118 nM (active); in [10] it was 4.18 µM (active); in [13] it was 0.166 µM (active); in assay [11] it was 0.0469 µM (active).
As to `CS(=O)(=O)Oc1ccc2c(NC(N)=O)c(C(=O)c3ccc(Cl)cc3Cl)oc2c1`, the Potency in assay [1] was 20.9 µM (active); in [3], 11.8 µM (active); in assay [12], 16600 nM (active); in assay [4], 20.9 µM (active); in assay [5] it was 9350 nM (active); in assay [6] it was 16600 nM (active). Besides, the values for the Potency in assay [7], in assay [8] and in assay [11] were 23.5 µM (active), 20.9 µM (active) and 2.35 µM (active), respectively. In addition, in [2], the viability is 128%. Moreover, the Potency entry in [10] was “inactive”.
For `Fc1ccc(Cl)cc1-c1nc(Nc2ccncc2)c2nccnc2n1`, the Potency in assay [1] is 14.8 µM (active); in assay [12], 3320 nM (active); in [7], 7.43 µM (active); in assay [8] it was 5.9 µM (active). Besides, in assay [2], the viability was 120%. For the same molecule, the Potency entry in [3], in [4], in assay [9], in assay [10] and in assay [11] was “inactive” throughout.
In the case of `O=C(O)[C@@H](c1ccc(OCc2ccc3ccccc3n2)cc1)C1CCCC1`, the Potency entry in assay [1], in [3], in assay [7], in assay [8] and in assay [10] was “inactive” in each case. Besides, in assay [2], the viability is 106%. Also, the values for the Potency in assay [4] and in assay [5] were 5.26 µM (active) and 5900 nM (active), respectively.
With `CC(c1cc2ccccc2s1)N(O)C(N)=O` (stereo not given), the Potency result in assay [1], in [3], in assay [12], in assay [4], in assay [7] and in assay [9] was “inactive” each time. Also, the Potency entry in assay [13] and in assay [11] was “inactive” throughout. Also, the viability in [2] is 118%. Moreover, the Potency in [5] is 3320 nM (active).
`COc1ccc(-c2ccc3c(N4CCOC[C@H]4C)nc(N4CCOC[C@H]4C)nc3n2)cc1CO`: the Potency in assay [1] was 0.0148 µM (active); in [2], 0.0148 µM (active); in [3] it was 0.0074 µM (active); in assay [12], 14.8 nM (active); in [5], 6.6 nM (active); in assay [6], 1 nM (active). The results for the Potency in [7], in [8] and in [11] were 0.0148 µM (active), 0.0166 µM (active) and 0.0083 µM (active), respectively.
Turning to `O=C1CCCC2=C1C(c1[nH]ncc1Cl)N=C(Nc1nc3ccccc3o1)N2` (stereo not given), the Potency in [1] was 10.5 µM (active); in assay [2], 10.5 µM (active); in [3] it was 14.8 µM (active); in [4] it was 2.96 µM (active); in assay [5], 93.5 nM (active); in [7], 0.526 µM (active). For the same molecule, the Potency result in assay [10] was “inactive”.
For the molecule `C[C@]1(c2nc3c(C(N)=O)cccc3[nH]2)CCCN1`, in assay [1], the Potency entry was “inactive”.
Turning to `COc1cc2nccc(Oc3ccc(NC(=O)NC4CC4)c(Cl)c3)c2cc1C(N)=O`, the Potency in assay [1] is 16.6 µM (active); in assay [2], 13.2 µM (active); in assay [3], 7.43 µM (active); in assay [12] it was 3320 nM (active); in assay [4] it was 18.7 µM (active); in assay [6], 2640 nM (active). In addition, the Potency is 18.7 µM (active) in [7]; 16.6 µM (active) in [8]; 20900 nM (active) in assay [9]; 13.2 µM (active) in assay [10]; 20.9 µM (active) in [13]; 16.6 µM (active) in [11].
